For 50 compounds, Potency, cell number change and lipid storage change, negative = inhibition results are on record in PubChem BioAssay AID2685 (National Center for Advancing Translational Sciences (NCATS), 2010).

Hit rate of the full screen: of about 320,000 compounds, about 2,100 (0.66%) were called active. Inconclusive results (about 53%) are left out. Calls follow the shape of the dose curve; as a rule, active = well fitted inhibition curve with a large enough effect in the signal ratio, with a control signal flat (not every such curve was filed as active); inconclusive = small, poorly fitted or top-dose-only effect, or effect the other way, or a change in a side signal; inactive = flat fitted curve, though single readings scatter; the % refers to the signal ratio. What follows is part of a selection rich in actives, with near analogues and random picks from the rest.
Potency is read from the fitted curve at half-maximal effect.

The nature of this experiment: qHTS Assay for Lipid Storage Modulators in Drosophila S3 Cells.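 As to cell number change: cells counted by Cell Tracker Red CMTPX staining in the red channel.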 As to lipid storage change, negative = inhibition: % is scaled to controls: 0 for no effect and ±100 for the full control effect. The conditions noted are these: BODIPY lipid droplet fluorescence, 18-24 h, cells fed with added oleic acid; cell number change: measured here: cell count max response; series mostly up to 46.1 µM. The text has this: NIH Molecular Libraries Probe Production Centers Network [MLPCN] NIH Chemical Genomics Center [NCGC] MLPCN Grant: 1 R03 MH085686-01 Assay Submitter (PI): Beller, Mathias; Max-Planck-Institut fur Biophysikalische Chemie NCGC Assay Overview: Storing lipids as a reservoir for energy or the anabolism of elementary metabolites is a common feature of probably all cells and is conserved from bacteria to humans. The universal cellular lipid storage organelle is the so-called lipid storage droplet (LD). Although ubiquitous, LDs share a simple structure composed of a hydrophobic core that harbors the storage lipids, which is shielded by a droplet-specific phospholipid monolayer to which proteins are attached. The current model of LD biogenesis involves an incorporation of the lipid core into the membrane leaflets of the endoplasmic reticulum (ER) followed by a subsequent budding-like maturation of a LD, which ultimately pinches off. Once released, LD volume can increase by localized lipogenesis or fusion of existing droplet. Storage lipids are re-mobilized enzymatically by lipase activity. Lipase regulation in the adipocyte is heavily studied and involves multiple components including catecholamine signaling, the LD-associated proteins Perilipin and comparative gene identification (CGI-58) and at least two lipases named hormone sensitive lipase (HSL) and adipocyte triglyceride lipase (ATGL). LD regulation outside of the adipocyte is poorly understood and only few components are known. However, there is an urgent need to learn more about ectopic fat depots as mislocalized storage of lipids, for example in the liver or muscle, is an eminent health problem associated with insulin resistance or the metabolic syndrome. We developed a laser-scanning cytometer assay to enable 1,536-well screening and combined the results of the small molecules screen with an RNAi database based on lipid storage.
Triacsin C (Sigma-Aldrich T-4540), an inhibitor of long-chain fatty acyl CoA synthetase that blocks synthesis of triglycerides, was used as a positive control for lipid under-storage. A total of 23 nL of compound solution of different concentrations were transferred to the assay plates using a Kalypsys pin tool equipped with a 1,536-pin array containing 10-nL slotted pins (FP1S10, 0.457-mm diameter, 50.8 mm long; V&P Scientific). One microliter of oleic acid (400 uM) was added, and the plate was lidded with stainless steel rubber gasket lined lids containing pinholes. […] Fluorescence was detected by excitation of the fluorophores with a 488-nm laser on an Acumen Explorer (TTP Lab Tech). The total intensity in channel 2 (500-530 nm) reflected lipid droplet accumulation. Cells were detected using channel 3 (575-640 nm) with 5-um width and 100-um depth filters. The ratio of the number of objects in PMT channel 2 over the number of objects in PMT channel 3 was also calculated. Percent activity was computed relative to an internal control (100% inhibited lipid droplet deposition due to the presence of 20 uM Triacsin C), which was added to 32 wells/plate.
(In general: qHTS replaces the single test concentration by a dilution series.)
Take `O=C(N/N=C/c1cccnc1)c1ccc(NC(=O)c2ccc(Cl)cc2)cc1`: the Potency was 0.13 µM (active) and the cell number change came to 0.451%.

Consider `COc1ccc(Cl)cc1S(=O)(=O)N(C)CC(=O)NCc1ccc2c(c1)OCO2`, for which the Potency entry is “inactive” and the cell number change turned out to be 13.5%.

As for `Cc1cc(-c2csc(N)n2)c(C)n1CCc1ccccc1`, the Potency entry is “inactive” and the cell number change stood at -18.9%.

For `O=C(N/N=C/c1cccc([N+](=O)[O-])c1)c1ccc2c(c1)OCCO2`, the Potency entry is “inactive” and the cell number change stood at 23.7%.

Consider `Cn1c(NC(=O)/C=C\c2ccccc2)cc(=O)n(C)c1=O`, for which the Potency result is “inactive” and the cell number change was -2.62%.

Consider `Nc1cccnc1Sc1cccc(Cl)c1`, for which the Potency entry was “inactive” and the cell number change is -17.5%.

For `CC(C)Oc1ccc(CNC(=O)C2CCCN(S(=O)(=O)N3CCOCC3)C2)cc1` (stereo not given), the Potency result was “inactive” and the cell number change amounted to 24.2%.

As to `COc1ccc(N2CCN(C(=O)c3ccc4nc(N5CCCCC5)sc4c3)CC2)cc1`, the Potency result is “inactive”.

For the compound `O=c1[nH]c(/C=C/c2ccccc2F)nc2ccccc12`, the Potency entry is “inactive”.

Take `CCN(CC)S(=O)(=O)c1cccc(NC(=O)c2ccc(SC)cc2OC)c1`: the Potency entry is “inactive” and the cell number change was 22.2%.

`CN(C)CCCNc1oc(-c2cccc(Cl)c2)nc1C#N`: the Potency was 23.1 µM (active) and the cell number change is 5.97%.

On to `Cc1ccccc1/C=C/c1cc[n+](C)cc1`, for which the Potency result is “inactive”.

In the case of `Cc1ccc(C(=O)Cn2c3[n+](c4ccccc42)CC(O)CS3)cc1` (stereo not given), the Potency result was “inactive” and the cell number change is 25.2%.

Turning to `Fc1cccc(Nc2ncnc3[nH]ncc23)c1`, the Potency result was “inactive”.

Regarding `C=CCSc1nnc(CC(OC)OC)n1-c1ccccc1`, the Potency result was “inactive”.

As to `COc1ccc(C(C)=O)cc1COC(=O)c1cc2ccccc2cc1O`, the Potency was 20.6 µM (active) and the cell number change was -9.52%.

Regarding `O=C(NC1(Cc2ccc(O)cc2)CCCCC1)c1ccccc1`, the Potency was 5.17 µM (active) and the cell number change was -23.1%.

In the case of `COc1ccc([N+](=O)[O-])cc1NCC(=O)Nc1cc(S(=O)(=O)N2CCCCC2)ccc1C`, the Potency is 16.4 µM (active) and the cell number change is -23.1%.

Take `O=C1Nc2cc(C(=O)NCCCN3CCCC3)ccc2S/C1=C\c1ccccc1`: the Potency entry is “inactive” and the cell number change is -4.94%.

`O=C(NCCN1C(=O)S/C(=C\c2ccc(Cl)c(Cl)c2)C1=O)C1COc2ccccc2O1` (stereo not given): the Potency result was “inactive”.

Regarding `N=c1c(C(=O)NCc2ccccc2)cc2c(=O)n3ccccc3nc2n1CCCN1CCOCC1`, the Potency result was “inactive” and the cell number change was -5.03%.

Consider `COc1ccc(/C=C(\C#N)c2nc3ccc(C)cc3[nH]2)cc1Oc1ccc(C(F)(F)F)cc1[N+](=O)[O-]`, for which the Potency is 8.2 µM (active).

Regarding `COC(=O)c1ccc(Cl)c(NC(=O)CN2CCN(Cc3ccccc3)CC2)c1`, the Potency result is “inactive” and the cell number change is 2.04%.

In the case of `CCCOc1ccc(/C=N/Nc2ccc(C(=O)O)cc2)c(OCCC)c1`, the Potency entry was “inactive” and the cell number change came to 9.43%.

For the compound `COc1ccc(-n2ncc3c(NCc4cccnc4)ncnc32)cc1`, the Potency result was “inactive” and the cell number change came out at -6.4%.

Consider `COc1ccccc1CC(=O)Nc1cc(OC)c(NC(=O)c2ccccc2)cc1OC`, for which the Potency result was “inactive” and the cell number change came out at -14.4%.

As to `COc1ccc(OC)c(N(CC(=O)Nc2ccc(NC(C)=O)cc2)S(C)(=O)=O)c1`, the Potency result was “inactive” and the cell number change came to 18.4%.

On to `CCOc1ccc(C(C)=O)cc1COc1ccc(-c2nnco2)cc1`, for which the Potency is 1.84 µM (active).

On to `C[n+]1ccccc1/C=C1\Sc2ccccc2N1CCO`, for which the Potency entry was “inactive” and the cell number change is -1.06%.

On to `O=C(COc1ccccc1)NCC1CCCO1` (stereo not given), for which the Potency entry is “inactive” and the cell number change was -0.966%.

As to `O=C(CC1SC(=Nc2ccc(OC(F)F)cc2)N(CCC2=CCCCC2)C1=O)Nc1ccccc1F` (stereo not given), the Potency entry is “inactive” and the cell number change was determined as -16.7%.

`CCS(=O)(=O)CCSc1nc(C)cc(C)c1C#N`: the Potency result is “inactive” and the cell number change was 5.68%.

On to `CC1=CC(C)(C)N(C(=O)CSc2nnc(N)s2)c2cc(C)c(C)cc21`, for which the Potency result is “inactive” and the cell number change was found to be 6.05%.

For the compound `O=S(=O)(CCc1nc2ccccc2s1)c1ccc(Cl)cc1`, the Potency entry was “inactive” and the cell number change was 17.6%.

As for `CC(C)CC(=O)Nc1ccc(C(=O)CN2CCC(C)CC2)cc1`, the Potency result was “inactive” and the cell number change was 11.5%.

For the compound `COc1cc2c(cc1OC)C1O[C@](CCCCN3C(=O)c4ccccc4C3=O)(C2)Oc2c1c(=O)oc1ccc(F)cc21`, the cell number change stood at -5.97% and the lipid storage change, negative = inhibition is 16.8% [at 9.22 µM] (inactive).

Take `CCOC(=O)c1cccc(NC(=O)C(NS(=O)(=O)c2ccc3c(c2)CCN3C(C)=O)C(C)C)c1` (stereo not given): the Potency entry was “inactive” and the cell number change came out at 9.06%.

Take `CCCn1c(=N)c(C(=O)NC2CCCC2)cc2c(=O)n3cccc(C)c3nc21`: the Potency entry is “inactive” and the cell number change came to -9.76%.

For the compound `CC(C#N)Sc1nnc(-c2ccccc2F)n1C1CC1` (stereo not given), the Potency entry was “inactive” and the cell number change is 7.26%.

Consider `CC(=O)Nc1ccc(SCCN2CC[C@@H](C(C)(C)C)CCC2=O)cc1`, for which the Potency result is “inactive” and the cell number change is -1.32%.

`COc1ccccc1/C=C/C1(C(=O)NC2CCCC2)CC(=O)N1c1ccc(F)cc1` (stereo not given): the Potency entry was “inactive” and the cell number change was found to be -14.3%.

With `COCCNC(=O)C(=O)NCCN1CCOCC1`, the Potency result is “inactive” and the cell number change worked out at -14.6%.

In the case of `COc1ccc(-n2nnc3c(=O)n(CC(=O)N4CCCCC4)cnc32)cc1`, the Potency result was “inactive”.

As to `C#CCOc1ccc(C2C3=C(CC(C)(C)CC3=O)N(CC(=O)O)C3=C2C(=O)CC(C)(C)C3)cc1OC`, the Potency was 10.3 µM (active) and the cell number change is -7.42%.

In the case of `COc1ccc(N(CC(=O)N/N=C/c2cccnc2)S(=O)(=O)c2ccc(C)cc2)cc1OC`, the Potency entry was “inactive” and the cell number change is -15.9%.

Regarding `COc1ccc(OC)c(CNc2ncc(-c3ccc(F)cc3)n2C)c1`, the Potency was 32.6 µM (active) and the cell number change was -16.1%.

Consider `COCCCNC(=O)CCNS(=O)(=O)c1ccc(C)cc1`, for which the Potency entry is “inactive” and the cell number change came out at 9.83%.

On to `COc1ccccc1-c1nnc(C2CCN(S(=O)(=O)c3ccccc3[N+](=O)[O-])CC2)o1`, for which the Potency result is “inactive”.

Turning to `CCn1c(CSc2nc3ccccc3s2)nnc1SCC(=O)c1ccc(O)c(O)c1`, the Potency result is “inactive” and the cell number change worked out at 8.44%.

Regarding `CCOc1ccccc1/C=N/n1nnnc1N`, the Potency result is “inactive” and the cell number change came out at -5.74%.
